Laboratory results as given in paper PMC4336329 (PLoS ONE, 2015).
Hit rate of the full screen: of about 310,000 compounds, about 14,000 (4.5%) showed an effect of 50% or more. Effects have a minus sign here. What follows is part of a selection rich in strong results, with near analogues and random picks from the rest.

biological target: human ether-à-go-go-related gene (hERG) potassium channel (human, UniProt Q12809); test: primary screen, population patch clamp on CHO cells stably expressing hERG; higher = less effect of the substance
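Also: peak tail current of the secondary pulse compared with the same well before compound.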

human ether-à-go-go-related gene (hERG) potassium channel, sequence (Q12809 whole entry, looked up): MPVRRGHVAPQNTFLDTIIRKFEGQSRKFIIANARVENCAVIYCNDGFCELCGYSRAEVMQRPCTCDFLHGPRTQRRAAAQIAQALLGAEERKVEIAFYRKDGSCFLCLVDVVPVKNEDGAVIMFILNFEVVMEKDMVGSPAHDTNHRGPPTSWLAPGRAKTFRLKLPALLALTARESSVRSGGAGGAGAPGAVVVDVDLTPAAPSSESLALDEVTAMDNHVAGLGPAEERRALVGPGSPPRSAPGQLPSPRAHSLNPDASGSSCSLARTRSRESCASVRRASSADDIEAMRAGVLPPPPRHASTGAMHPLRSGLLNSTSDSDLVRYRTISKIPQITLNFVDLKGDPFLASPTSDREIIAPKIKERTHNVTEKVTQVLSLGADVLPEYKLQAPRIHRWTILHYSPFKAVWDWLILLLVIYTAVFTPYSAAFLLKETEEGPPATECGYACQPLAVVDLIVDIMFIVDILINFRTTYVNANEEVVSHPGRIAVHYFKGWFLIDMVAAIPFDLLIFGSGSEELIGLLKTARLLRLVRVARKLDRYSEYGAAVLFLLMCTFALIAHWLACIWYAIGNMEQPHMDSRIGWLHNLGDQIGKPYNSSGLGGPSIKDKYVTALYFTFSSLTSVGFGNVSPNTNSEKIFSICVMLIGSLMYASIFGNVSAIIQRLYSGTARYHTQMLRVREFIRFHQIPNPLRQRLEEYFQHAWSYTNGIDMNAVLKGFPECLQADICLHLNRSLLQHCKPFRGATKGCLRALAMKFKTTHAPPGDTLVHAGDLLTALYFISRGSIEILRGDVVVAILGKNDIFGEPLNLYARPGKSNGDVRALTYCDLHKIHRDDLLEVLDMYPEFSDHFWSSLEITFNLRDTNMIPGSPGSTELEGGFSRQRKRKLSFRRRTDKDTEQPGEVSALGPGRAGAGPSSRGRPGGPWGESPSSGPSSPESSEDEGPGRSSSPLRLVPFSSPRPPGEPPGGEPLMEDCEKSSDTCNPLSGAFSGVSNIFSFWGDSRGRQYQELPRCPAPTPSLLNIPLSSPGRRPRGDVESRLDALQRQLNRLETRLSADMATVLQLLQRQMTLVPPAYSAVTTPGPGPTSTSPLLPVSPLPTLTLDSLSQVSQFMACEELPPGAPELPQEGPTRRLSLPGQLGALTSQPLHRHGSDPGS

In order of rising “hERG current change (%, negative = inhibition) at 10uM” value:
1. O=C(CCCc1ccccc1)Nc1ccnn1C1CCN(Cc2ccccc2)CC1  -77.3%
2. O=C(C1CCCN(S(=O)(=O)c2cccc3cccnc23)C1)N1CCN(c2ccccc2F)CC1 (stereo not drawn)  -75.5%
3. O=C(CCCc1ccccc1)Nc1ccnn1C1CCN(Cc2ccc(Cl)cc2)CC1  -74.8%
4. CCOC(=O)N1CCN(Cc2nc3cc(NC(=O)c4cccs4)ccc3n2C)CC1  -74.7%
5. CCOC(=O)c1cccc(NC(=O)COc2ccc([N+](=O)[O-])cc2)c1  -68%
6. O=C(C1CCCN(S(=O)(=O)c2cccc3cccnc23)C1)N1CCN(c2ccc(F)cc2)CC1 (stereo not drawn)  -67.5%
7. CCOC(=O)N1CCN(Cc2nc3cc(NC(=O)c4ccco4)ccc3n2CC)CC1  -58%
8. CC(C)CNC(=O)c1cccc(NC(=O)COc2ccc([N+](=O)[O-])cc2)c1  -57.4%
9. CCOC(=O)N1CCN(Cc2nc3cc(NC(=O)c4cccs4)ccc3n2CC)CC1  -55.3%
10. Cc1ccc(C)c(CN2CCC(n3nccc3NC(=O)CCCc3ccccc3)CC2)c1  -54.8%
11. CC(CN1CCC(n2nccc2NC(=O)CCCc2ccccc2)CC1)c1ccccc1 (stereo not drawn)  -51.9%
12. O=C(Nc1ccc(F)cc1)C1CCCN(S(=O)(=O)c2cccc3cccnc23)C1 (stereo not drawn)  -49.3%
13. Cc1ccccc1CN1CCC(n2nccc2NC(=O)CCCc2ccccc2)CC1  -49.3%
14. COc1ccc(N2CCN(C(=O)C3CCCN(S(=O)(=O)c4cccc5cccnc45)C3)CC2)cc1 (stereo not drawn)  -32.1%
15. Cn1c(CN2CCCCC2)nc2cc(NC(=O)c3cccs3)ccc21  -31.2%
16. Cc1cc(F)ccc1S(=O)(=O)N1CCCOC1CNC(=O)C(=O)NCc1ccc2c(c1)OCO2 (stereo not drawn)  -26.9%
17. CCCOC(=O)c1cccc(NC(=O)COc2ccc([N+](=O)[O-])cc2)c1  -26.9%
18. CCOC(=O)N1CCN(Cc2nc3cc(NC(=O)c4ccco4)ccc3n2C)CC1  -26.5%
19. CC(C)n1cc(CN2CCC(n3nccc3NC(=O)CCCc3ccccc3)CC2)cn1  -26%
20. CC(C)CNC(=O)c1cccc(NC(=O)COc2cccc([N+](=O)[O-])c2)c1  -24.7%
21. O=C(CN1C(=O)NC2(CCCCCC2)C1=O)N1CCC(Cc2ccccc2)CC1  -24.4%
22. Cc1cccc(OCC(=O)Nc2cccc(C(=O)NCC(C)C)c2)c1  -17.4%
23. O=C(CCCc1ccccc1)Nc1ccnn1C1CCN(Cc2ccccn2)CC1  -15.2%
24. S=c1nc(-c2ccccc2)n(CCN2CCOCC2)c2c1CCCC2  -13.4%
25. CCOC(=O)c1cc(NC(=O)COc2ccc([N+](=O)[O-])cc2)cc(C(=O)OCC)c1  -12.9%
26. O=C(CCCc1ccccc1)Nc1ccnn1C1CCN(Cc2ccc(CO)o2)CC1  -10.5%
27. CCOc1ccc(C(=O)NC2CC(=O)N(c3ccc4c(c3)OCCO4)C2)cc1 (stereo not drawn)  -10.1%
28. O=C(NCc1cccnc1)c1ccc(=O)oc1  -8.85%
29. CCOC(=O)N1CCN(C(=O)c2cc3cc(C)ccc3[nH]2)CC1  -7.43%
30. Cc1nn(C)cc1CN1CCC(n2nccc2NC(=O)CCCc2ccccc2)CC1  -3.27%
31. CC(=O)N[C@@H](C)C(=O)N1CCC(n2nccc2NC(=O)CCCc2ccccc2)CC1  -2.4%
32. Br.N=C1CCCN1CC(=O)c1ccc(Cl)cc1  1.8%
33. COCc1ccc(CN2CCCC(CO)(Cc3ccccc3C)C2)o1 (stereo not drawn)  2.18%
34. O=[N+]([O-])c1ccc(N2CCCCC2)c(Cl)c1N1CCCCC1  3.77%
35. CCN1C(=O)[C@H]2[C@@H](c3ccc(C)cc3)N3C(=O)N(c4ccccc4)C(=O)[C@@]3(CC)[C@H]2C1=O  3.81%
36. Cc1ccc(NC(=O)CSc2nnc(-c3ccncc3)s2)cc1  5.52%
37. Cn1cc(CN2CCC(n3nccc3NC(=O)CCCc3ccccc3)CC2)cn1  5.95%
38. Cc1ccccc1C(=O)Nc1ccc(Cl)cn1  6%
39. NC(=O)CCn1cnc2ccccc21  6.28%
40. CC12CCC(C/C1=N/O)C2(C)C (stereo not drawn)  6.85%
41. O=C1c2ccccc2C(=O)C1c1ccc(Cl)cc1  8.89%
42. CCOC(=O)N1CCN(Cc2nc3cc(NC(=O)CC)ccc3n2CC)CC1  9.4%
43. CCCC(=O)Nc1ccc2c(c1)nc(CN1CCN(C(=O)OCC)CC1)n2CC  9.54%
44. COc1ccccc1C(=O)N1CCN(Cc2nc(CC3CC3)no2)CC1  9.93%
45. O=C(NCC1CCCO1)c1c(O)c2cccc3c2n(c1=O)CC3 (stereo not drawn)  10.4%
46. O=C(O)C1CCCN(S(=O)(=O)c2cccc3cccnc23)C1 (stereo not drawn)  10.9%
47. O=C(O)[C@@H]1CCCN(S(=O)(=O)c2cccc3cccnc23)C1  11.6%
48. CC(=O)N1CCN(Cc2nc3cc(NC(=O)c4cccs4)ccc3n2C)CC1  13.8%
49. CN1CCN(C(=O)OC2c3nccnc3C(=O)N2c2ccc(Cl)cn2)CC1 (stereo not drawn)  13.9%
50. CC(C)c1ccc[n+](-c2nc([O-])sc2C=O)c1  14.7%
51. CCOC(=O)N1CCN(Cc2nc3cc(NC(C)=O)ccc3n2CC)CC1  14.9%
52. COC(=O)c1ccc(/C=N\NC(=O)CC(=O)NCCc2ccccc2)cc1  19.8%
53. C=C(C)COc1ccc(-c2nc(N)ncc2-c2ccc(Br)cc2)c(O)c1  23.6%
54. CC(=O)Nc1ccc(NC(=O)c2cc(=O)c3cc(C)c(C)cc3o2)cc1  24.6%
